Results on eight compounds are retold here after PubChem BioAssay (NCI).

Compounds without any hit were thinned out: in the full panel of roughly 83,000, 20% have a hit.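 The test compound was applied at a single concentration to cells in 96-well plates for 48 hours, and percent growth was recorded.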 Unmarked numbers belong to inactive results. Activity calls are given as the source filed them. How the source made its calls: active means growth percent below 10; inactive means the rest.

Among the test systems are DU-145 prostate; K-562 leukemia; MALME-3M melanoma; MDA-MB-231 breast; RXF 393 renal; SF-268 CNS; SF-295 CNS; SF-539 CNS; UACC-257 melanoma; M14 melanoma; HCT-15 colon; HT29 colon; SNB-75 CNS; SNB-19 CNS; U251 CNS; PC-3 prostate; SK-MEL-5 melanoma; UACC-62 melanoma; LOX IMVI melanoma; SK-MEL-28 melanoma.
What all share (experiment): NCI-60 one-dose screen, 48 h (100 = growth as untreated, 0 = no growth, -100 = all killed)
Holding throughout (settings): 10 µM unless noted

With `CCOC(=O)c1cc(C(=O)c2cc(OC)c(OC)c(OC)c2)n2ccccc12`, the growth with DU-145 prostate is 24.9%; with K-562 leukemia, 11.5%; with MALME-3M melanoma it was 35.6%; with MDA-MB-231 breast it was 37.9%; in the test on RXF 393 renal it was -0.358% (active); in the test on SF-268 CNS, 55.7%. Moreover, the growth was 21.3% with SF-295 CNS; -6.66% (active) in the test with SF-539 CNS; 50.1% in the test with UACC-257 melanoma; -21.8% (active) with M14 melanoma; 29% with HCT-15 colon; 1.16% (active) in the test on HT29 colon. Besides, the growth is 32.9% in the test with SNB-75 CNS; 43.4% with SNB-19 CNS; 21.6% in the test with U251 CNS; 22.1% in the test on PC-3 prostate; 37.7% with SK-MEL-5 melanoma; 37.8% with UACC-62 melanoma. Moreover, the growth in the test with LOX IMVI melanoma was 47%; in the test with SK-MEL-28 melanoma, 72.3%.

With `COC(=O)c1cc(Br)ccc1O`, the growth with DU-145 prostate is 110%; with K-562 leukemia, 111%; in the test on MALME-3M melanoma it was 102%; with MDA-MB-231 breast it was 118%; in the test with RXF 393 renal, 101%; in the test with SF-268 CNS it was 105%. Further, the growth in the test on SF-295 CNS was 102%; in the test with SF-539 CNS it was 107%; in the test on UACC-257 melanoma, 109%; in the test on M14 melanoma it was 105%; in the test on HCT-15 colon, 101%; in the test on HT29 colon, 103%. The growth was 91.5% with SNB-75 CNS; 108% with SNB-19 CNS; 102% in the test with U251 CNS; 94.5% in the test on PC-3 prostate; 95.2% in the test with SK-MEL-5 melanoma; 102% in the test with UACC-62 melanoma. The growth in the test with LOX IMVI melanoma was 94.7%; in the test with SK-MEL-28 melanoma, 107%.

In the case of `Cc1ccc(CNc2c3ccccc3nc3ccccc23)cc1`, the growth with DU-145 prostate is 33.5%; in the test with K-562 leukemia, 2.99% (active); in the test on MALME-3M melanoma it was 16.2%; with MDA-MB-231 breast it was 43.2%; in the test with RXF 393 renal it was 10.1%; in the test on SF-268 CNS, 51.9%. Moreover, the growth in the test on SF-295 CNS was 31.3%; in the test on SF-539 CNS it was 18.1%; in the test on UACC-257 melanoma, 39.4%; with M14 melanoma, 28%; in the test on HCT-15 colon, 15.6%; with HT29 colon, 10.3%. The growth in the test on SNB-75 CNS was 41.7%; in the test on SNB-19 CNS, 29.7%; with U251 CNS, 26%; in the test with PC-3 prostate it was 24.3%; with SK-MEL-5 melanoma it was 30.1%; in the test on UACC-62 melanoma, 43.4%. For the same compound, the growth in the test on LOX IMVI melanoma is 11.8%; in the test with SK-MEL-28 melanoma it was 59.5%.

`O=C(/C=C/c1ccc(Cl)cc1)c1cccc(OCCCOc2cccc(C(=O)/C=C/c3ccc(Cl)cc3)c2)c1`: the growth in the test on DU-145 prostate was 113%; in the test with K-562 leukemia it was 88.8%; with MALME-3M melanoma, 109%; with MDA-MB-231 breast it was 110%; in the test with RXF 393 renal it was 106%; in the test with SF-268 CNS, 105%. Besides, the growth in the test on SF-295 CNS is 100%; with SF-539 CNS, 112%; in the test on UACC-257 melanoma, 98.6%; with M14 melanoma it was 98.6%; in the test with HCT-15 colon, 90.3%; in the test with HT29 colon, 98.6%. Further, the growth in the test on SNB-75 CNS was 91.5%; in the test with SNB-19 CNS, 99.1%; in the test on U251 CNS, 86.3%; in the test on PC-3 prostate, 104%; in the test on SK-MEL-5 melanoma, 102%; in the test with UACC-62 melanoma, 90%. For the same compound, the growth in the test on LOX IMVI melanoma is 99.1%; in the test with SK-MEL-28 melanoma, 102%.

On to `O=C(NCc1cccc(CNC(=O)Nc2nc3ccccc3[nH]2)c1)Nc1nc2ccccc2[nH]1`, for which the growth in the test on DU-145 prostate was -32.6% (active); with K-562 leukemia, 0.347% (active); with MALME-3M melanoma it was -74.2% (active); in the test with MDA-MB-231 breast, -66.6% (active); in the test on RXF 393 renal, 43.1%; in the test on SF-268 CNS, 0.441% (active). Moreover, the growth with SF-295 CNS is 5.41% (active); with SF-539 CNS, 27.5%; with UACC-257 melanoma, -54.1% (active); in the test on M14 melanoma, -77.4% (active); in the test on HCT-15 colon it was 69.5%; in the test on HT29 colon, -45.7% (active). Also, the growth in the test on SNB-75 CNS is -42.2% (active); in the test on SNB-19 CNS it was 9.35% (active); in the test on U251 CNS, -77.9% (active); in the test with PC-3 prostate, -59.8% (active); in the test with SK-MEL-5 melanoma it was -46.5% (active); in the test on UACC-62 melanoma, -15.9% (active). Besides, the values for the growth in the test on LOX IMVI melanoma and in the test on SK-MEL-28 melanoma were -20.4% (active) and -76.9% (active), respectively.

For `COc1cc(-c2nc3cc(Cl)c(Cl)cc3[nH]2)ccc1OCC(=O)N=Nc1c(O)[nH]c2ccc(Cl)cc12`, the growth is 6.51% (active) in the test with DU-145 prostate; -11.7% (active) with K-562 leukemia; -16.4% (active) in the test with MALME-3M melanoma; -43.8% (active) in the test with MDA-MB-231 breast; -6.73% (active) in the test with RXF 393 renal; -24.5% (active) in the test with SF-268 CNS. Besides, the growth was -18% (active) with SF-295 CNS; -36% (active) with SF-539 CNS; 7.43% (active) in the test with UACC-257 melanoma; -35.8% (active) in the test on M14 melanoma; 58.4% with HCT-15 colon; 9.24% (active) with HT29 colon. The growth in the test on SNB-75 CNS was 6.76% (active); in the test with SNB-19 CNS, 9.74% (active); in the test on U251 CNS it was -89.4% (active); with PC-3 prostate, 0.522% (active); with SK-MEL-5 melanoma it was -62.9% (active); in the test with UACC-62 melanoma it was -11.7% (active). Moreover, the growth in the test on LOX IMVI melanoma is -83.5% (active); in the test with SK-MEL-28 melanoma it was -2.83% (active).

Regarding `S=c1nc2oc(-c3ccccc3)c(-c3ccccc3)c2c(/N=C\c2ccco2)[nH]1`, the growth with DU-145 prostate is 100%; in the test with K-562 leukemia, 89.3%; in the test with MALME-3M melanoma, 99.3%; in the test with MDA-MB-231 breast, 98.5%; in the test on RXF 393 renal, 99.3%; with SF-268 CNS, 90.2%. For the same compound, the growth was 94.3% in the test on SF-295 CNS; 95.8% in the test with SF-539 CNS; 105% in the test with UACC-257 melanoma; 103% in the test on M14 melanoma; 85.6% with HCT-15 colon; 98.3% with HT29 colon. The growth was 74.2% in the test on SNB-75 CNS; 95.2% in the test on SNB-19 CNS; 91.4% with U251 CNS; 85.8% in the test with PC-3 prostate; 94.6% in the test on SK-MEL-5 melanoma; 90.9% in the test with UACC-62 melanoma. Further, the growth with LOX IMVI melanoma is 92.9%; with SK-MEL-28 melanoma, 109%.

As for `CC1(C)NCCC[C@]2(C)[C@H]3CC[C@H]4[C@H]5[C@H](C(=O)/C=C/c6cccnc6)CCC[C@]5(CO)CC[C@@]4(C)[C@]3(C)CC[C@@H]12`, the growth in the test on DU-145 prostate was 66.6%; in the test with K-562 leukemia, -3.12% (active); with MALME-3M melanoma it was 85.7%; with MDA-MB-231 breast it was 67.4%; in the test with RXF 393 renal, 66.2%; with SF-268 CNS, 72.9%. Moreover, the growth was 84.3% with SF-295 CNS; 81.4% with SF-539 CNS; 86.5% in the test on UACC-257 melanoma; 85.8% with M14 melanoma; 33.5% in the test on HCT-15 colon; 3.84% (active) in the test with HT29 colon. Moreover, the growth is 75.8% in the test on SNB-75 CNS; 72.2% with SNB-19 CNS; 11% in the test on U251 CNS; 59.4% with PC-3 prostate; 87% in the test on SK-MEL-5 melanoma; 96.7% in the test on UACC-62 melanoma. For the same compound, the growth is 13% in the test with LOX IMVI melanoma and 93.6% in the test on SK-MEL-28 melanoma.
